Measurements taken from article PMC5540273 (PLoS ONE, 2017).

Legend:
Details in all cases: concentration: 1 μM, replicates: in singlicate; n = 1
PKAC-alpha = system: T1, PKAC-alpha
T1 construct: gene PRKACA

PKAC-beta = system: T2, PKAC-beta
T2 construct: gene PRKACB

PKMYT1 = system: PKMYT1
PKN1 = system: PKN1
PKN2 = system: PKN2
PLK1 = system: PLK1
PLK2 = system: PLK2
PLK3 = system: PLK3
PLK4 = system: PLK4
PRKCD = system: PRKCD
PRKCE = system: PRKCE
PRKCH = system: PRKCH
PRKCI = system: PRKCI
PRKCQ = system: PRKCQ
PRKD1 = system: PRKD1
PRKD2 = system: PRKD2
PRKD3 = system: PRKD3
PRKG1 = system: PRKG1
PRKG2 = system: PRKG2
PRKR = system: T3, PRKR
T3 construct: gene EIF2AK2
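Note: KINOMEscan kinase panel screen.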

Structure (SMILES) | %Inh (PKAC-alpha) [%] | %Inh (PKAC-beta) [%] | %Inh (PKMYT1) [%] | %Inh (PKN1) [%] | %Inh (PKN2) [%] | %Inh (PLK1) [%] | %Inh (PLK2) [%] | %Inh (PLK3) [%] | %Inh (PLK4) [%] | %Inh (PRKCD) [%] | %Inh (PRKCE) [%] | %Inh (PRKCH) [%] | %Inh (PRKCI) [%] | %Inh (PRKCQ) [%] | %Inh (PRKD1) [%] | %Inh (PRKD2) [%] | %Inh (PRKD3) [%] | %Inh (PRKG1) [%] | %Inh (PRKG2) [%] | %Inh (PRKR) [%]
Fc1cccc(CSc2nnc(-c3ccc4c(c3)CCO4)o2)c1 | 29 | 0 | 24 | 0 | 0 | 0 | 6 | 11 | 21 | 7 | 0 | 0 | 3 | 15 | 0 | 12 | 0 | 0 | 26 | 0
COc1ccc(Nc2nccc(N3CCC(NS(=O)(=O)c4ccc(NC(C)=O)cc4)C3)n2)cc1 (stereo not drawn) [GSK1379729] | 6 | 0 | 12 | 37 | 2 | 12 | 0 | 0 | 8 | 0 | 22 | 22 | 22 | 10 | 25 | 0 | 41 | 12 | 0 | 0
Cc1nn2c(=O)cc(N3CCOCC3)nc2n1Cc1cccc(Cl)c1Cl [GSK2342769] | 7 | 7 | 1 | 36 | 0 | 5 | 0 | 0 | 0 | 0 | 0 | 21 | 5 | 19 | 20 | 0 | 16 | 0 | 0 | 0
O=C(NCCNc1ccnc(Nc2ccc(F)cc2)n1)Nc1ccc2c(c1)OCO2 [GSK1379882] | 0 | 0 | 0 | 23 | 0 | 4 | 0 | 0 | 4 | 0 | 13 | 16 | 0 | 3 | 0 | 7 | 0 | 0 | 0 | 9
CCC(=O)c1c(-c2ccccc2)c2cc(Cl)ccc2c(=O)n1Cc1cc(S(C)(=O)=O)n(CC(N)=O)n1 | 0 | 0 | 0 | 1 | 8 | 0 | 0 | 0 | 0 | 6 | 0 | 80 | 12 | 0 | 0 | 0 | 0 | 0 | 0 | 0
Cc1ccccc1COc1cc(-n2cnc3cc(Cl)ccc32)sc1C(N)=O [GW813349] | 0 | 21 | 0 | 7 | 0 | 97 | 92.4 | 92.8 | 2 | 12 | 2 | 0 | 20 | 1 | 7 | 0 | 0 | 8 | 7 | 0
Cc1c(Cn2c(C)nn3c(=O)cc(N4CCO[C@H](C)C4)nc23)cccc1C(F)(F)F [GSK2373690] | 0 | 11 | 11 | 0 | 0 | 0 | 0 | 0 | 0 | 0 | 0 | 35 | 26 | 17 | 0 | 0 | 0 | 15 | 0 | 0
Cc1cccc(-c2nc(Nc3ccc4c(cnn4C)c3)c3ccccc3n2)n1 [GW876731] | 0 | 14 | 4 | 55 | 33 | 7 | 0 | 0 | 13 | 5 | 15 | 0 | 0 | 0 | 99.2 | 99.6 | 90.2 | 9 | 0 | 0
COc1ccc(-n2cnc3c(N)ncnc32)cc1 [SKF-97236] | 0 | 19 | 17 | 46 | 0 | 18 | 3 | 2 | 1 | 9 | 0 | 23 | 28 | 0 | 0 | 1 | 5 | 14 | 33 | 0
CCC(=O)c1c(-c2ccccc2)c2cc(Cl)ccc2c(=O)n1Cc1ccc(C(=O)O)cc1 | 0 | 0 | 1 | 0 | 0 | 0 | 7 | 0 | 0 | 0 | 0 | 0 | 0 | 9 | 0 | 6 | 0 | 0 | 0 | 0
CCS(=O)c1ccc(-c2coc3ccc(-c4nnc(C)o4)cc23)cc1 (stereo not drawn) | 0 | 18 | 0 | 0 | 16 | 0 | 0 | 14 | 5 | 4 | 0 | 0 | 0 | 14 | 0 | 0 | 0 | 21 | 9 | 0
Cc1nnc(-c2ccc(C)c(-c3ccc(C(=O)O)cc3)c2)o1 [GW608005] | 0 | 0 | 0 | 28 | 0 | 0 | 0 | 0 | 0 | 0 | 0 | 0 | 0 | 5 | 0 | 0 | 19 | 0 | 0 | 0
CN1C(=O)C(Nc2cc(Cl)c(O)c(Cl)c2)=C(c2ccc(Cl)cc2)C1=O [SB-404321] | 0 | 0 | 0 | 0 | 0 | 0 | 0 | 0 | 0 | 0 | 0 | 0 | 3 | 0 | 54 | 0 | 0 | 0 | 0 | 4
CCn1c(-c2nonc2N)nc2ccccc21 [SB-693162/GW549034] | 0 | 0 | 0 | 0 | 0 | 62 | 21 | 34 | 30 | 0 | 44 | 17 | 31 | 16 | 0 | 3 | 0 | 0 | 67 | 0
COc1ccc(-c2coc3ccc(-c4nnc(SCc5cccc(C#N)c5)o4)cc23)cc1 | 11 | 0 | 0 | 32 | 0 | 0 | 11 | 12 | 18 | 12 | 0 | 0 | 0 | 31 | 0 | 23 | 0 | 0 | 21 | 0
COc1cc2nccc(Nc3ccc(OCc4ccc(NC(C)=O)cc4)cc3)c2cc1OC.Cl [GW440135] | 0 | 0 | 0 | 44 | 0 | 12 | 0 | 0 | 0 | 11 | 10 | 14 | 0 | 0 | 0 | 11 | 2 | 10 | 0 | 0
Cc1nc(N(C)[C@H]2CN(C(=O)CC#N)CC[C@H]2C)c2cc[nH]c2n1 | 17 | 0 | 4 | 0 | 12 | 0 | 5 | 0 | 0 | 2 | 0 | 8 | 9 | 10 | 0 | 1 | 66 | 2 | 0 | 5
COC(=O)c1c(-c2ccccc2)c2cc(C)ccc2c(=O)n1Cc1ccccc1 | 0 | 0 | 13 | 0 | 0 | 0 | 0 | 0 | 0 | 3 | 0 | 0 | 0 | 36 | 0 | 8 | 0 | 0 | 0 | 0
Nc1nc(N)c2nc(-c3ccccc3)[nH]c2n1 [SKF-12778] | 7 | 9 | 2 | 43 | 23 | 0 | 0 | 0 | 0 | 11 | 4 | 0 | 36 | 40 | 40 | 9 | 0 | 12 | 0 | 0
COc1cccc(C2=C(N(C)c3ccccc3)C(=O)NC2=O)c1 [SB-334865] | 0 | 0 | 1 | 0 | 0 | 0 | 0 | 0 | 17 | 0 | 25 | 5 | 7 | 0 | 6 | 0 | 10 | 0 | 0 | 0
OCCCNc1nccc(-c2c(-c3cccc(C(F)(F)F)c3)nn3cc(C(F)(F)F)ccc23)n1 [GW630813] | 0 | 0 | 0 | 0 | 0 | 0 | 0 | 0 | 12 | 0 | 7 | 10 | 0 | 0 | 22 | 10 | 0 | 0 | 0 | 8
